Results filed as inconclusive are left out. A number with no mark means an inactive call. Calls come from the whole dose curve; as a rule, active = well fitted inhibition curve with a large enough effect in the repeat runs; inconclusive = weak or mixed curves, or effect the other way; inactive = no such curve, though single readings can be large or run the other way.
% is set by controls: 0 for no effect and ±100 for the full control effect.

The nature of this assay: qHTS assay to identify small molecule antagonists of the retinoic acid receptor (RAR) signaling pathway (AID 1159552; note: nearly all actives have a fitted effect of over 50% in size). The conditions noted are these: C3RL4 RARE luciferase reporter, retinol-stimulated, 6 h; series mostly up to 92.4 µM; activity, negative = inhibition: at the top concentration. The source says:
National Center for Advancing Translational Sciences [NCATS]
NIH Chemical Genomics Center [NCGC]
U.S. Environmental Protection Agency [EPA]
National Institutes of Environmental Health Sciences [NIEHS]
National Toxicology Program [NTP]
U.S. Food and Drug Administration [FDA]
All-trans Retinoic acid (atRA) is the potent natural metabolite of retinol and plays an important role in normal embryonic development and maintenance of cellular phenotype in adult animals. atRA is the activating ligand for the retinoic acid receptors (RARs) which form heterodimers with retinoid X receptors (RXRs) on the retinoic acid response element (RARE). Through activation of the RAR/RXRs nuclear receptors, atRA regulates the transcription of a large number of protein-coding genes and regulatory RNAs. Intracellular levels of atRA are controlled by the retinol signaling pathway (RSP) that regulates the biosynthesis and catabolism of atRA to maintain physiological levels. Chemicals that interfere with the RSP can cause abnormal intracellular levels of atRA and therefore are potential developmental toxicants. To assess compounds for the potential adverse effect on embryonic development through interfering with retinol signaling, a cell-based RARE luciferase reporter gene assay was used. C3RL4 cell line (OARSA/CFSAN/FDA, Laurel, MD) was used to screen Tox21 10K compound library for identifying inhibitors of the RSP.
Tox21 Assay Protocol Summary:
C3RL4 cells were seeded at 1,000/well in 4 uL of assay medium into white solid 1,536-well tissue culture plates (Greiner Bio-One North America Inc. Monroe, NC) using a Multidrop Combi (Thermo Scientific, Waltham, MA) dispenser. After incubation at 37 C and 5% CO2 for an overnight, 23 nL of compounds dissolved in DMSO, positive control or DMSO only were transferred by a Pintool station (Kalypsys, San Diego, CA). One ul of 1 uM (final concentration) of Retinol was added right after the compound addition by using a Flying Reagent Dispenser (FRD) (Aurora Discovery, San Diego, CA). After 6 hr incubation at 37 C and 5% CO2, 5 uL of Amplite Luciferase reagent (AAT Bioquest Inc. Sunnyvale, CA) was added to each assay plate using an FRD. Luminescence was quantified on a ViewLux plate reader (PerkinElmer, Waltham, MA) after 30 min incubation at room temperature.
A general note: qHTS replaces the single test concentration by a dilution series.
As to `Nc1ccc(C(=O)NCC(=O)O)cc1`, the “activity, negative = inhibition” value is -1.07% [at 42.5 µM].
Then `CC(C)C(=O)Nc1cccc(C2CN3CCSC3=N2)c1` (stereo not given), with 5.67% [at 42.5 µM]; and `O=c1[nH]c(=O)c2cn[nH]c2[nH]1`, with 9.14%.
The value for `CCN(CC)CC(=O)Oc1ccc(NC(C)=O)cc1` was -5.14% [at 42.5 µM]; that for `COc1cc(C(=O)NC2CCCNC2)cc(OC)c1OC` (stereo not given) was -1.48% [at 42.5 µM]; that for `C=CCn1cc[n+](C)c1` was 11.7%.
The value for `CN1CCN(C(=O)C2CCCCC2)CC1` was 11.6% [at 42.5 µM]; that for `N=C(N)N1CCc2ccccc2C1` was -2.43% [at 8.39 µM]; that for `O=C(O)P(=O)(O)O` was 0.377% [at 42.5 µM].
Regarding `COC(=O)C(c1ccccc1Cl)N1CCc2sccc2C1` (stereo not given), the “activity, negative = inhibition” value is 9.72% [at 42.5 µM].
The value for `Nc1cc(S(=O)(=O)O)ccc1O` was 2.32%; that for `CNC(C)=O` was 10.1%; that for `C=CC(=O)CC` was 83.4%.
Regarding `Cc1cc(N)no1`, the “activity, negative = inhibition” value is 6.67%.
With `O=C(O)/C=C(\CC(=O)O)C(=O)O`, the “activity, negative = inhibition” value is -7.49% [at 42.5 µM].
The value for `O=C[C@@H](O)[C@H](O)[C@H](O)CO` was -8.31%; that for `CC(=O)Nc1ccc(S(=O)(=O)Nc2cc(C)on2)cc1` was 1.42% [at 42.5 µM]; that for `O=P(O)(O)C(O)(Cc1cccnc1)P(=O)(O)O` was 6.8% [at 42.5 µM].
Consider `CCOC(=O)[C@H](CCc1ccccc1)N[C@H]1CS[C@H](c2cccs2)CN(CC(=O)O)C1=O`, for which the “activity, negative = inhibition” value was 6.28% [at 42.5 µM].
Then `CC(CN1CC(=O)NC(=O)C1)N1CC(=O)NC(=O)C1` (stereo not given), with -9.91%.
Then `C=CCON/C(CCC)=C1\C(=O)CC(C)(C)C(C(=O)OC)=C1O`, with 0.707%; and `CCC(C)(C)C`, with 41.7%.
Then `C[C@@H]1NC(=O)[C@@H](N)CNC(=O)[C@H](C2CCNC(N)=N2)NC(=O)/C(=C/NC(N)=O)NC(=O)[C@H](CNC(=O)C[C@@H](N)CCCN)NC1=O` (stereo not given in full), with 21% [at 0.349 µM]; and `CCO/C=C1\N=C(c2ccccc2)OC1=O`, with 11.4%; and `C[C@@H]1CC[C@@]2(OC1)O[C@H]1C[C@H]3[C@@H]4CC[C@H]5C[C@@H](O)CC[C@]5(C)[C@H]4CC(=O)[C@]3(C)[C@H]1[C@@H]2C`, with -0.792% [at 8.39 µM].
In the case of `COc1cc(NS(=O)(=O)c2ccc(N)cc2)ncn1`, the “activity, negative = inhibition” value was 5.08% [at 42.5 µM].
As to `CCCC(=O)OC`, the “activity, negative = inhibition” value was 9.88%.
Then `CCCC[O][Al]([O]CCCC)[O]CCCC`, with 13.3%; and `CCCOc1ccc(C(=O)OCCN(CC)CC)cc1N`, with 16.9% [at 42.5 µM]; and `NNC(=O)OCc1ccccc1`, with -3.19%.
Then `O=S(=O)(O)c1ccc(Cl)cc1`, with 3.13%; and `O=C(OOC(=O)c1ccccc1)c1ccccc1`, with 4.1% [at 42.5 µM].
The value for `CCCc1ccc(O)c(OC)c1` was -7.86%; that for `CC(=O)OC/C=C(/C)CCC=C(C)C` was 15.3%.
On to `C/C(Cl)=C/CCl`, for which the “activity, negative = inhibition” value was 48.3%.
`CC(=O)c1ccc(O)c(C(N)=O)c1`: the “activity, negative = inhibition” value is -2.02% [at 42.5 µM].
Turning to `CC/C=C/CCCCCCCCCCOC(C)=O`, the “activity, negative = inhibition” value is -0.719%.
Take `COCc1nnc(-c2ccc[n+]([O-])c2)n1-c1c(Cl)c(Cl)cc2[nH]c(=O)c(=O)[nH]c12`: the “activity, negative = inhibition” value was 9.23%.
Consider `CCCCCCCCCCCC(C)=O`, for which the “activity, negative = inhibition” value was 12.8%.
Regarding `CC[N+](C)(CC)CC`, the “activity, negative = inhibition” value was 6.68%.
